Inconclusive results are not listed. The source made the active and inactive calls. Unless noted, the call rests on the fitted dose curve; in most records, active means well fitted curve in the direction sought with a large enough effect in the repeat runs; inconclusive means weak or mixed curves; inactive means no such curve, though single readings can be large; an effect the other way counts as inactive or inconclusive.
Columns and labels:
[1] = qHTS assay to identify small molecule agonists of the estrogen receptor alpha (ER-alpha) signaling pathway in the presence of an antagonist - cell viability counter screen (AID 1259386); conditions: VM7Luc4E2 viability, CellTiter-Fluor fluorescence, 22 h; series mostly up to 92.4 µM;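 further: cells exposed to compounds for 22 h at 37 °C before the viability read; nearly all actives have a fitted effect of over 30% in size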
Method in brief: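 ICI-182,780 at 10.0nM final accompanies the compound titration (15 concentrations, 22hr, 37C) on VM7Luc4E2 cells. The CellTiter-Fluor fluorescence readout runs in the same wells as the luciferase assay.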

[2] = target: Progesterone receptor (Homo sapiens) (UniProt P06401); assay: qHTS assay to identify small molecule agonists of the progesterone receptor (PR) signaling pathway (AID 1346784; calls by dose curve; further: nearly all actives have a fitted effect of over 30% in size); conditions: PR-UAS-bla HEK293T, beta-lactamase FRET ratio, 16 h; series mostly up to 92.4 µM
Method in brief: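 Agonist mode, quantitative HTS format in a HEK 293T line expressing a UAS-controlled beta-lactamase reporter; 16 hr compound exposure at 37C in 2% charcoal-stripped FBS, then LiveBLAzer B/G FRET fluorescence.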

[3] = target: Progesterone receptor (Homo sapiens) (UniProt P06401); assay: qHTS assay to identify small molecule antagonists of the progesterone receptor (PR) signaling pathway (AID 1346795; active means well fitted inhibition curve with a large enough effect in the signal ratio in the repeat runs, not every such curve was filed as active; the % refers to the signal ratio); conditions: PR-UAS-bla HEK293T, beta-lactamase FRET ratio, 16 h; series mostly up to 92.4 µM
Method in brief: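 HEK293T PR-UAS-bla reporter cells in charcoal-stripped serum (2%) received compound after a 6 hr settling period, followed by R5020 agonist at 1 nM final; 16 hr incubation preceded the FRET substrate step and fluorescence measurement.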

[4] = qHTS assay to identify small molecule antagonists of the progesterone receptor (PR) signaling pathway - cell viability counter screen (AID 1346798); conditions: PR-UAS-bla HEK293T viability, CellTiter-Glo luminescence, 16 h; series mostly up to 92.4 µM; further: nearly all actives have a fitted effect of over 50% in size
Method in brief: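 Same-well multiplex: after 16 hr at 37C with compound and R5020 stimulation, HEK293T cells carrying a UAS-bla reporter received LiveBLAzer substrate (2 hr RT), then CellTiter-Glo (30 min RT) for luminescent viability.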

[5] = qHTS assay to identify small molecule agonists of the progesterone receptor (PR) signaling pathway - cell viability counter screen (AID 1346799; calls by dose curve; further: nearly all actives have a fitted effect of over 45% in size); conditions: PR-UAS-bla HEK293T viability, CellTiter-Glo luminescence, 16 h; series mostly up to 92.4 µM
Method in brief: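 Counter screen for cytotoxicity: compound-treated PR-UAS-bla HEK293T cells (16 hr, 37C, 5% CO2) were assayed with CellTiter-Glo, luminescence measured after 30 min at room temperature.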

[6] = qHTS assay to identify small molecule antagonists of the TGF-beta/Smad signaling pathway - cell viability counter screen (AID 1346824); conditions: SBE-bla HEK293T viability, CellTiter-Glo luminescence; series mostly up to 76.8 µM; further: nearly all actives have a fitted effect of over 50% in size
Method in brief: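 Cytotoxicity counter-screen run in the same wells as the beta-lactamase Smad reporter read: CellTiter-Glo luminescence after 30 min at room temperature. HEK 293T SBE-bla cells had 5 hr compound exposure at 37 C with TGF-beta1 (0.25 ng/mL stock).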

[7] = qHTS assay to identify small molecule agonists of the TGF-beta/Smad signaling pathway - cell viability counter screen (AID 1346829); conditions: SBE-bla HEK293T viability, CellTiter-Glo luminescence, 5 h; series mostly up to 76.8 µM; further: top concentration of the series differs between compounds; nearly all actives have a fitted effect of over 45% in size
Method in brief: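 Here the cytotoxicity of library compounds is measured in SBE-bla HEK 293T cells treated for 5 hr, using CellTiter-Glo added to wells already read for the beta-lactamase reporter.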

[8] = qHTS assay to identify small molecule agonists of the TGF-beta/Smad signaling pathway (AID 1346859; active means well fitted activation curve with a large enough effect in the signal ratio in the repeat runs, not every such curve was filed as active; the % refers to the signal ratio); conditions: SBE-bla HEK293T, TGF-beta/Smad beta-lactamase reporter, 5 h; series mostly up to 76.8 µM
Method in brief: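 Smad-responsive beta-lactamase reporter cells (HEK 293T) received compounds from DMSO stocks after overnight attachment, were incubated 5 hr, then treated 2 hr with FRET substrate before dual-emission fluorescence measurement (405 nm excitation).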

[9] = target: Thyrotropin-releasing hormone receptor (Homo sapiens) (UniProt P34981); assay: qHTS assay to identify small molecule antagonists of the thyrotropin-releasing hormone receptor (TRHR) signaling pathway (AID 1346877; active means well fitted inhibition curve with a large enough effect in the repeat runs, not every such curve was filed as active); conditions: TRHR-HEK293, TRH-induced calcium fluorescence, antagonist mode; series mostly up to 51.3 µM
Method in brief: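 Screening used HEK293 cells engineered with TRHR, with a brief 5 min room-temperature compound exposure preceding addition of TRH to 1 nM. The read-out was kinetic calcium-dye fluorescence, concentration-response from 15 doses in triplicate.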

[10] = Human pregnane X receptor (PXR) small molecule agonists, qHTS cell viability counter screen (AID 1346977); conditions: PXR-Luc HepG2 viability, CellTiter-Fluor, 24 h; series mostly up to 92.4 µM; further: nearly all actives have a fitted effect of over 50% in size
Method in brief: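 Measures live-cell protease fluorescence (CellTiter-Fluor) in PXR-Luc HepG2 cells treated 24hr with compounds at 37C. Cells had 5hr to attach before pin transfer of DMSO solutions.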

[11] = Caspase-3/7 induction in HepG2 cells by small molecules, qHTS assay (AID 1346978); conditions: HepG2 caspase-3/7 activation, Caspase-Glo luminescence, 17 h; series mostly up to 92.4 µM; further: nearly all actives have a fitted effect of over 15% in size
Method in brief: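 Caspase-3/7 induction was measured by Caspase-Glo 3/7 luminescence (30 min, room temperature) after a 17 hr compound exposure of wild-type HepG2 cells seeded at 2,000 per well and pre-incubated 5 hr.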

[12] = Caspase-3/7 induction in CHO-K1 cells by small molecules, qHTS cell viability counter screen (AID 1346979); conditions: CellTiter-Fluor fluorescence, 17 h; series mostly up to 92.4 µM; further: nearly all actives have a fitted effect of over 35% in size
Method in brief: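 In the same wells as the caspase read, viability of compound-treated wild-type CHO-K1 cells was assessed using CellTiter-Fluor, added after 16hr at 37C and measured by fluorescence following 1hr further incubation.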

[13] = Caspase-3/7 induction in CHO-K1 cells by small molecules, qHTS assay (AID 1346980); conditions: CHO-K1 caspase-3/7 induction, Caspase-Glo luminescence, 17 h; series mostly up to 92.4 µM; further: nearly all actives have a fitted effect of over 15% in size
Method in brief: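 Luminescent Caspase-Glo 3/7 read (30min, room temperature) quantified apoptosis induction. Cells were wild-type CHO-K1, treated with compound for 17hr at 37 C and 5% CO2.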

[14] = target: Nuclear receptor subfamily 1 group I member 2 (Homo sapiens) (UniProt O75469); assay: Human pregnane X receptor (PXR) small molecule agonists, qHTS assay (AID 1346982); conditions: PXR-Luc HepG2, CYP3A4 luciferase reporter, 24 h; series mostly up to 92.4 µM; further: nearly all actives have a fitted effect of over 35% in size
Method in brief: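 We seeded PXR-Luc HepG2 cells in assay medium containing 5% charcoal-stripped FBS, added compounds 5 hr later, incubated 24 hr, and read luminescence with ONE-Glo reagent.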

[15] = target: Acetylcholinesterase (Homo sapiens) (UniProt P22303); assay: Acetylcholinesterase (AChE) small molecule antagonists: colormetric cell-based qHTS assay (AID 1347395; calls by dose curve; further: nearly all actives have a fitted effect of over 30% in size); conditions: SH-SY5Y cells AChE activity, colorimetric (Ellman); series mostly up to 115 µM
Method in brief: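 Endogenous AChE of human neuroblastoma SH-SY5Y cells was measured with an Ellman-type DTNB/acetylthiocholine mix. Compound pretreatment lasted 30 min at 37 C; substrate reaction ran 90 min at 37 C.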

[16] = target: Acetylcholinesterase (Homo sapiens) (UniProt P22303); assay: Acetylcholinesterase (AChE) small molecule antagonists: enzyme-based qHTS assay (AID 1347397; calls by dose curve; further: nearly all actives have a fitted effect of over 55% in size); conditions: Potency: AChE enzyme activity inhibition; series mostly up to 115 µM
Method in brief: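 Absorbance-based detection of thiocholine with DTNB served as the read-out. Recombinant human AChE was exposed to compound for 30 min at RT before a 10 min RT incubation with acetylthiocholine.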

[17] = target: Thyrotropin-releasing hormone receptor (Homo sapiens) (UniProt P34981); assay: qHTS assay to identify small molecule agonists of the thyrotropin-releasing hormone receptor (TRHR) signaling pathway (AID 1346891; calls by dose curve;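 further: HEK293 cells expressing TRHR with calcium dye readout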); conditions: TRHR-HEK293 calcium fluorescence, agonist mode; series mostly up to 57.6 µM
Method in brief: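 Agonist-mode calcium mobilisation screen: TRHR-transfected HEK293 cells cultured overnight (18 h), dye-loaded for 2 h at 37 °C, exposed to compounds, and monitored by fluorescence for 3 min.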

[18] = Caspase-3/7 induction in HepG2 cells by small molecules, qHTS cell viability counter screen (AID 1346981); conditions: CellTiter-Fluor fluorescence, 17 h; series mostly up to 92.4 µM; further: nearly all actives have a fitted effect of over 30% in size
Method in brief: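 Multiplexed with the caspase-3/7 assay: HepG2 cells, 16 hr compound treatment, CellTiter-Fluor viability detection by fluorescence.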

[19] = target: Nuclear receptor subfamily 1 group I member 2 (Rattus norvegicus) (UniProt Q9R1A7); assay: Rat pregnane X receptor (rPXR) activation by small molecules, qHTS assay (AID 1346983); conditions: rPXR luciferase reporter cells, One-Glo luminescence, 24 h; max activation: hits give high values; further: nearly all actives have a fitted effect of over 20% in size
Method in brief: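 Luminescent readout (One-Glo luciferase, 30 min room temperature) followed 24 hr compound treatment at 37 C of rPXR cells plated 2,000 per well and preincubated 5hr; qHTS format with compounds delivered in DMSO.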

[20] = target: Nuclear receptor subfamily 1 group I member 2 (Homo sapiens) (UniProt O75469); assay: CYP3A4 induction through human pregnane X receptor (PXR) by small molecules, qHTS assay (AID 1346984); conditions: DPX-2 HepG2 PXR, CYP3A4-luciferin luminescence, 24 h; series mostly up to 46.1 µM; further: nearly all actives have a fitted effect of over 40% in size
Method in brief: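 qHTS, concentration-response format: HepG2 DPX-2 line, PXR/CYP3A4-luc. Exposure 24 h, 37C. Substrate Luciferin-IPA 3uM final, 3 h. Detection One-Glo, 30 min RT.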
On the % scale 0 is the no-effect control and ±100 the full control effect.

Sequence of Thyrotropin-releasing hormone receptor (Homo sapiens) (P34981 whole entry, looked up): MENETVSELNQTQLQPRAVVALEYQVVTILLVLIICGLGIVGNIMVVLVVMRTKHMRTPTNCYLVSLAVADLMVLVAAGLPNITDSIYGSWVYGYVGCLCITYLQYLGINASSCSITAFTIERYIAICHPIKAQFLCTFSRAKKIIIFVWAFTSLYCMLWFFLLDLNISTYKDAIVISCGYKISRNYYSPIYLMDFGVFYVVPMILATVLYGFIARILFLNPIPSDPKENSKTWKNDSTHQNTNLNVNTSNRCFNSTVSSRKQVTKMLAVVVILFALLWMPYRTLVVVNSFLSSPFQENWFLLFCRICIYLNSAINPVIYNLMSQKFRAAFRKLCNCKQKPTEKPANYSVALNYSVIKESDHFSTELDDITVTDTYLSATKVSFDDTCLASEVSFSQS
Sequence of Nuclear receptor subfamily 1 group I member 2 (Homo sapiens) (O75469 whole entry, looked up): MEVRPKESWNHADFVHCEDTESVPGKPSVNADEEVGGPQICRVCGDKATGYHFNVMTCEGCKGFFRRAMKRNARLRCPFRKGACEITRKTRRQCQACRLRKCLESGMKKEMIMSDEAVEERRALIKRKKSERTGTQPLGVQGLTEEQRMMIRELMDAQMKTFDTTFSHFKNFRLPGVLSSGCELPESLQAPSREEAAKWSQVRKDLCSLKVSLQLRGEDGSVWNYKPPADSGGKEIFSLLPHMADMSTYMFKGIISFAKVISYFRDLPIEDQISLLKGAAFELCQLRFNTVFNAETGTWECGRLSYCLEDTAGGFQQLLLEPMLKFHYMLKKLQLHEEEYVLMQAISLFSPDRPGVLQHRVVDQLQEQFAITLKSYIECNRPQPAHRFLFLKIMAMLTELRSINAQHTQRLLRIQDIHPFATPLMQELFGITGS
Sequence of Progesterone receptor (Homo sapiens) (P06401 whole entry, looked up): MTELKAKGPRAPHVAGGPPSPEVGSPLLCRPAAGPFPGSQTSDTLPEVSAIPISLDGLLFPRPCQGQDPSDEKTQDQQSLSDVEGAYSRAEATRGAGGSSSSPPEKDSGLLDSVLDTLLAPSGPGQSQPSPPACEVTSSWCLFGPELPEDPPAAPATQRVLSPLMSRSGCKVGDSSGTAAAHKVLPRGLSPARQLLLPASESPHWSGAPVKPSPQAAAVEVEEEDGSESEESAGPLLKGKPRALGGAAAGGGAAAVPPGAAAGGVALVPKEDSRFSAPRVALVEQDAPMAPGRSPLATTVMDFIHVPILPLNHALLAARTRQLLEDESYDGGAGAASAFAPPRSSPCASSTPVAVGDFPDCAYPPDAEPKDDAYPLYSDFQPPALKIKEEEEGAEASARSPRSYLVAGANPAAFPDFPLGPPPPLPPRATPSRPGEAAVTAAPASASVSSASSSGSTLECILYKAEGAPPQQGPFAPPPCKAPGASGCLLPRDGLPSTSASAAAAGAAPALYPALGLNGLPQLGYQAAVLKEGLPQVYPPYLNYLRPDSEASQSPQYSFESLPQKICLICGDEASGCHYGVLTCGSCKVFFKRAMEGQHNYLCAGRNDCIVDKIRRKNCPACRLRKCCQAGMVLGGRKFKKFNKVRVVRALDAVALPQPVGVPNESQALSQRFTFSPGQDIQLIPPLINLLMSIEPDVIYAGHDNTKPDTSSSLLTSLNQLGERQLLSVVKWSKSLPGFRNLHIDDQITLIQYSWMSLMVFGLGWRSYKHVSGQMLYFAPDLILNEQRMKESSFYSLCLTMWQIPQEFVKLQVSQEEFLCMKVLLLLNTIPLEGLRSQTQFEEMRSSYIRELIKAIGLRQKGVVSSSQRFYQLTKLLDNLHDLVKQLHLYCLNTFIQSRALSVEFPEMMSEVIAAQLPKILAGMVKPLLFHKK
Sequence of Acetylcholinesterase (Homo sapiens) (P22303 whole entry, looked up): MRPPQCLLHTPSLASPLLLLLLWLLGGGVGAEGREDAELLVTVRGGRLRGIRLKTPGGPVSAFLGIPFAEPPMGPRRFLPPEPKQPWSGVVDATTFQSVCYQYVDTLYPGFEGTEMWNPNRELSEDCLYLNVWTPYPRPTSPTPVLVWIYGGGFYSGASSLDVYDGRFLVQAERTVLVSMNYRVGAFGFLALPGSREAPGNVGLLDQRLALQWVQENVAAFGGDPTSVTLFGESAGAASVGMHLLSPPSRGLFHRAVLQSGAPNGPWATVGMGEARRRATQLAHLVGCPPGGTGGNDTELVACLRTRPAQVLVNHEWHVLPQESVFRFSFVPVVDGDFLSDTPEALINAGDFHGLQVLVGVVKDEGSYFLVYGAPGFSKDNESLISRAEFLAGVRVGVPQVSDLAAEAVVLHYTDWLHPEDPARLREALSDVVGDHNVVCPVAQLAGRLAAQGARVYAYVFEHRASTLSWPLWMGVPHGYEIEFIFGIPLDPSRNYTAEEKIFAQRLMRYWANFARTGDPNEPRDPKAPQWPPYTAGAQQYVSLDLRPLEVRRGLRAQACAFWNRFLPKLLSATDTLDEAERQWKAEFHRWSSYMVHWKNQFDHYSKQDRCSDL
Sequence of Nuclear receptor subfamily 1 group I member 2 (Rattus norvegicus) (Q9R1A7 whole entry, looked up): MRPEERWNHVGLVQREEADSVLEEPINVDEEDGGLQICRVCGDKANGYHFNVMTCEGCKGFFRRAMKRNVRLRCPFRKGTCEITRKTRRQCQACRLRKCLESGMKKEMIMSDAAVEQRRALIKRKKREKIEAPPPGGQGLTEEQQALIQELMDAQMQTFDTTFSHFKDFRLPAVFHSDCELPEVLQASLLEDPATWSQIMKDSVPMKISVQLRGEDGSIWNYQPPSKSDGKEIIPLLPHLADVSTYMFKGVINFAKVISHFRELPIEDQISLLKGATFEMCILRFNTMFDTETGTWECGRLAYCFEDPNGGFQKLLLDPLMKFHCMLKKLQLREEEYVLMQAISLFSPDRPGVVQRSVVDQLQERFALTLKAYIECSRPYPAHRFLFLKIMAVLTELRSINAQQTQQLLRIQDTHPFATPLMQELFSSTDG

Sc1ccccc1Cl
inactive: Potency [1] | Potency [2] | Potency [3] | Potency [4] | Potency [5] | Potency [6] | Potency [7] | outcome [8] | Potency [9] | Potency [10] | Potency [11] | Potency [12] | Potency [13] | Potency [14] | Potency [15] | Potency [16]

Clc1cccc2ccccc12
inactive: Potency [1] | Potency [2] | Potency [3] | Potency [4] | Potency [5] | Potency [6] | Potency [7] | outcome [8] | Potency [17] | Potency [10] | Potency [11] | Potency [12] | Potency [13] | Potency [18] | Potency [14] | Potency [15] | Potency [16]

N#Cc1ccc(Cl)cc1
inactive: Potency [1] | Potency [2] | Potency [3] | Potency [4] | Potency [5] | Potency [6] | Potency [7] | outcome [8] | Potency [9] | Potency [17] | Potency [10] | Potency [11] | Potency [12] | Potency [13] | Potency [18] | Potency [14] | Potency [15] | Potency [16]

CC(=O)NC1CCSC1=O (configuration not stated)
inactive: Potency [1] | Potency [2] | Potency [3] | Potency [4] | Potency [5] | Potency [6] | Potency [7] | outcome [8] | Potency [17] | Potency [10] | Potency [11] | Potency [12] | Potency [13] | Potency [18] | Potency [14] | max activation [19] 10.8% | Potency [20] | Potency [15] | Potency [16]

Nc1nc(N)nc(N)n1
inactive: Potency [1] | Potency [2] | Potency [3] | Potency [4] | Potency [5] | Potency [6] | Potency [7] | outcome [8] | Potency [9] | Potency [10] | Potency [11] | Potency [12] | Potency [13] | Potency [14] | Potency [15] | Potency [16]

C=CCCl
inactive: Potency [1] | Potency [2] | Potency [3] | Potency [4] | Potency [5] | Potency [6] | Potency [7] | outcome [8] | Potency [9] | Potency [17] | Potency [10] | Potency [12] | Potency [18] | Potency [14] | Potency [15] | Potency [16]

CC(=O)C(C)(C)C
inactive: Potency [1] | Potency [2] | Potency [3] | Potency [4] | Potency [5] | Potency [6] | Potency [7] | outcome [8] | Potency [9] | Potency [10] | Potency [11] | Potency [12] | Potency [18] | Potency [14] | Potency [15] | Potency [16]

NCCCNCCCN
inactive: Potency [1] | Potency [2] | Potency [3] | Potency [4] | Potency [5] | Potency [6] | Potency [7] | outcome [8] | Potency [9] | Potency [10] | Potency [11] | Potency [12] | Potency [13] | Potency [18]

Reference: PubChem BioAssay (Tox21)
